The text below walks through data of PubChem BioAssay (EPA / NIEHS).

Results filed as inconclusive are left out. Calls of active or inactive are those of the source. Rule for the calls: active = hit-call score of the fitted dose curve at least 0.9, where 1 is the maximum; inconclusive = response in the unintended direction; inactive = score below 0.9.

The term AC50 denotes the concentration at which the activity in the assay is half-maximal.

Sequence of human Retinoic Acid Receptor gamma (RARg), RARG (gene 5916) (P13631 whole entry, looked up, the tested form may be a part): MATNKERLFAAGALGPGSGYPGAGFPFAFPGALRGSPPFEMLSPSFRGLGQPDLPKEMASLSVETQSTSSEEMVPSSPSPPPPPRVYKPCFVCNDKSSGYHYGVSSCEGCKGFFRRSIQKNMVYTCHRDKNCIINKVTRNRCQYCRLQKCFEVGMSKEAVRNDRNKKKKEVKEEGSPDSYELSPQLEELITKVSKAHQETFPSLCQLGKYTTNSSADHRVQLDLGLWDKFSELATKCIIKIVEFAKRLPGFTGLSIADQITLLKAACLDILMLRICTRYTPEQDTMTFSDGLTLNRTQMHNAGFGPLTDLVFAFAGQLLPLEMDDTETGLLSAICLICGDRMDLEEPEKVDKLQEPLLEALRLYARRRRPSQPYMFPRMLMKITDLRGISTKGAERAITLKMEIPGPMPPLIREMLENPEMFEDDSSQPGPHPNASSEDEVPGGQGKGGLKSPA
Sequence of human RAR-related Orphan Receptor beta (RORb), RORB (gene 6096) (Q92753 whole entry, looked up, the tested form may be a part): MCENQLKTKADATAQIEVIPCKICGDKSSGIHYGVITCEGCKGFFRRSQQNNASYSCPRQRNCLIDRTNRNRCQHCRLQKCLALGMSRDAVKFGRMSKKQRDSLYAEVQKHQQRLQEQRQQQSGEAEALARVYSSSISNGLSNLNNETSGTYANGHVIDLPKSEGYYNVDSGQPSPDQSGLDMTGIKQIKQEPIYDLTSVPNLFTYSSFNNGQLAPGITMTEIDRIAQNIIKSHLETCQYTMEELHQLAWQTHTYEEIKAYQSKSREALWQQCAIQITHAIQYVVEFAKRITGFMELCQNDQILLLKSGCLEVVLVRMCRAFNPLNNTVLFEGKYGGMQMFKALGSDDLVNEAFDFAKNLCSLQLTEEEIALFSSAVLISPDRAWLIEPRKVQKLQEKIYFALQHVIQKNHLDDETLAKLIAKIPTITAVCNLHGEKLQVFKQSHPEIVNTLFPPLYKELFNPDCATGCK
Sequence of Nuclear receptor subfamily 1 group I member 2 (Homo sapiens) (O75469 whole entry, looked up, the tested form may be a part): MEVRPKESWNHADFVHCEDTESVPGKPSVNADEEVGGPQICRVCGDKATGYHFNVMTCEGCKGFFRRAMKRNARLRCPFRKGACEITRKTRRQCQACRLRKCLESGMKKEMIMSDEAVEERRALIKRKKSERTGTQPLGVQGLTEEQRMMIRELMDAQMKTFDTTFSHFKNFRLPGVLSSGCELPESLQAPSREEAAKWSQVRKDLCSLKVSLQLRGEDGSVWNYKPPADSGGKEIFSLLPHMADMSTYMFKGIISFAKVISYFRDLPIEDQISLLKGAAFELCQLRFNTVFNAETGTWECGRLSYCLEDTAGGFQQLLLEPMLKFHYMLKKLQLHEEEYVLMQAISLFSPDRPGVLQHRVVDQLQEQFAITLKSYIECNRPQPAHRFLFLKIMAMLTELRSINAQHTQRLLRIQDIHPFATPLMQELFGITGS
Sequence of human RAR-related Orphan Receptor gamma (RORg), RORC (gene 6097) (P51449 whole entry, looked up, the tested form may be a part): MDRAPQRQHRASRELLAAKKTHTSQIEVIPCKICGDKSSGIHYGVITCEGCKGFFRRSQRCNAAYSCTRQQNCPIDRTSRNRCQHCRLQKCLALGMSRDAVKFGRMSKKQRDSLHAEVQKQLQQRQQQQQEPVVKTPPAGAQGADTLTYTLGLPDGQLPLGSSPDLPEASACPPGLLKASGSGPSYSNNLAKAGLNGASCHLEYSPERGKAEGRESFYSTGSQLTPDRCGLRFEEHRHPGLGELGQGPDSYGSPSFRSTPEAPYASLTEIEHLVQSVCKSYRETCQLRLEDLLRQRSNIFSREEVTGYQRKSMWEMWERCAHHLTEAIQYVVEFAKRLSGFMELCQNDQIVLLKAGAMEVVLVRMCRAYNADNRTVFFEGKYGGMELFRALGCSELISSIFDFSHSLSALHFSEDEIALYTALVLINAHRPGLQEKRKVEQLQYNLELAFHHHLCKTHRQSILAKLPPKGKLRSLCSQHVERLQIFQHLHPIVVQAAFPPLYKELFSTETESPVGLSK

The first assay concerns the target Nuclear receptor subfamily 1 group I member 2 (Homo sapiens) (UniProt O75469). Nature of the assay: ATG_PXR_TRANS: Attagene TRANS-FACTORIAL HepG2 Assay for human Pregnane X Receptor (PXR) (AID 2283008). An outline of the steps:
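Trans-factorial format: exogenous NR-Gal4 fusion activity, not endogenous factor, in transfected human HepG2 liver cells. After 24 h dosing, RNA isolated, reverse-transcribed, amplified and resolved by capillary electrophoresis; induction scored versus DMSO.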
For `CCCCC(CC)CCC(CC(C)C)OS(=O)(=O)O` (centres undefined), the AC50 was 5.35 µM (active).
As to `c1cc(N(CC2CO2)CC2CO2)ccc1OCC1CO1` (centres undefined), the outcome was inactive.
Same read-out and setting: the entry for `O=C(O)CCCCCCCCCC(=O)O` is “inactive”.
Turning to `CC(C)(C)C(=O)C=Cc1ccc(Cl)cc1`, the concentration at half-maximal activity (AC50) is 26.2 µM (active).
With `CC(=O)OCc1ccco1`, the call was inactive.
On to `Clc1nc2ccccc2s1`, for which the compound was classed as inactive.
Regarding `CCOC(=O)c1ccc(N(C)C)cc1`, the AC50 was 27.5 µM (active).
`CCCCCC/C=C/C=O`: the compound was classed as inactive.
Same read-out and setting: to `FC(F)(F)C(=NOCC1OCCO1)c1ccc(Cl)cc1` belongs “inactive”; to `Cc1ccc(N/N=c2\c(=O)cc/c(=N/Nc3ccc(S(=O)(=O)O)cc3)c2=O)c(C)c1`, “inactive”.
Same read-out and setting: to `CCCCCc1ccc(Cl)cc1` belongs “inactive”; to `CNC(=S)N(C)C`, “inactive”; to `C[Si](C)(CCCN)O[Si](C)(C)CCCN`, “inactive”.
The same measure, in the same setting: the entry for `CC1=NN(c2cc(S(=O)(=O)O)ccc2Cl)C(=O)C1N=Nc1ccccc1` (centres undefined) is “inactive”; for `CC(C)(C)c1ccc(OC(=O)c2ccccc2O)cc1` it is “inactive”; for `CCCCCCCCCCCCCOP(=O)(O)O` it is “inactive”.
As for `CCCCCCCCCCOC(C)=O`, the compound was called inactive.
The same measure, in the same setting: to `Cc1ccc2oc(=O)ccc2c1` belongs “inactive”; to `C=CC(=O)OCCC(=O)O`, “inactive”.
Still for that read-out and setting: the entry for `CCCCCCCCCCc1ccccc1` is “inactive”.
As to `COc1c2ccoc2cc2oc(=O)ccc12`, the concentration at half-maximal activity (AC50) is 36.6 µM (active).
Consider `COc1ccc([C@@H]2CC(=O)c3c(O)cc(O[C@@H]4O[C@H](CO[C@@H]5O[C@@H](C)[C@H](O)[C@@H](O)[C@H]5O)[C@@H](O)[C@H](O)[C@H]4O)cc3O2)cc1OC`, for which the compound was classed as inactive.
Consider `O=C(C=Cc1ccccc1)OCc1ccccc1`, for which the call was inactive.
With `O=C1CC2CC1C1CCCC21` (centres undefined), the result was inactive.
On the same count and under the same terms, to `Cc1ccc([N+](=O)[O-])cc1S(=O)(=O)O` belongs “inactive”; to `CC(C)(C)c1ccc(N)cc1`, “inactive”.
Regarding `CC(C)c1ccc2cc(C(C)C)ccc2c1`, the AC50 is 7.42 µM (active).
Same read-out and setting: the figure for `CCCCCCC1(C)CCC(=O)O1` (centres undefined) is 33.2 µM (active).
For the compound `COc1cc(NC(=O)CC(C)=O)c(OC)cc1Cl`, the compound was called inactive.
Regarding `CC1=CC[C@H](C(C)C)C=C1`, the concentration at half-maximal activity (AC50) was 0.822 µM (active).
The same measure, in the same setting: to `CCN(CC)c1ccc(C(=O)c2ccccc2C(=O)O)c(O)c1` belongs 0.611 µM (active).
With `CC1=Nc2ccc3ccccc3c2C1(C)C`, the concentration at half-maximal activity (AC50) is 2.65 µM (active).
Regarding `O=C1c2ccccc2C(=O)C1c1nc2ccccc2c(Br)c1O`, the result was inactive.
With `C=C(C)C(=O)OCCO`, the call was inactive.
Still for that read-out and setting: to `SCCc1cnccn1` belongs “inactive”.
On the same count and under the same terms, to `Cc1cccc(C(=O)O)c1` belongs “inactive”.
In the case of `CCCCCCCCCCC=CC#N`, the half-maximal activity concentration (AC50) is 29.9 µM (active).
On the same count and under the same terms, to `C[C@]12CCC(=O)C=C1CC[C@@H]1[C@@H]2C(=O)C[C@@]2(C)[C@H]1CC[C@]2(O)C(=O)CO` belongs 26.9 µM (active).
On to `COC(=O)c1ccc2cc(C(=O)OC)ccc2c1`, for which the call was inactive.

The target in a further assay is human Retinoic Acid Receptor gamma (RARg), RARG (gene 5916) (UniProt P13631). Nature of the assay: ATG_RARg_TRANS: Attagene TRANS-FACTORIAL HepG2 Assay for human Retinoic Acid Receptor gamma (RARg) (AID 2283009). Summed up:
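Transactivation of exogenous RARg-Gal4 fusion measured as reporter transcript induction after 24 h in transfected HepG2 cells. RNA reverse-transcribed, amplified, fluorescently labeled and resolved by capillary electrophoresis; increase relative to DMSO.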
For the compound `c1cc(N(CC2CO2)CC2CO2)ccc1OCC1CO1` (centres undefined), the result was inactive.
The same measure, in the same setting: the entry for `Clc1nc2ccccc2s1` is “inactive”.
On the same count and under the same terms, to `CC1=NN(c2cc(S(=O)(=O)O)ccc2Cl)C(=O)C1N=Nc1ccccc1` (centres undefined) belongs “inactive”; to `CCCCCCCCCCCCCOP(=O)(O)O`, “inactive”.
`COc1ccc([C@@H]2CC(=O)c3c(O)cc(O[C@@H]4O[C@H](CO[C@@H]5O[C@@H](C)[C@H](O)[C@@H](O)[C@H]5O)[C@@H](O)[C@H](O)[C@H]4O)cc3O2)cc1OC`: the compound was classed as inactive.
Same read-out and setting: the entry for `O=C1CC2CC1C1CCCC21` (centres undefined) is “inactive”.
On to `CC1=Nc2ccc3ccccc3c2C1(C)C`, for which the compound was called inactive.
Consider `COC(=O)c1ccc2cc(C(=O)OC)ccc2c1`, for which the outcome was inactive.

The next assay concerns the target human RAR-related Orphan Receptor beta (RORb), RORB (gene 6096) (UniProt Q92753). Nature of the assay: ATG_RORb_TRANS: Attagene TRANS-FACTORIAL HepG2 Assay for human RAR-related Orphan Receptor beta (RORb) (AID 2283010). An outline of the steps: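 Read-out is reporter mRNA induction, quantified by RT-PCR with fluorescent capillary electrophoresis, 24 h post-dose in transiently transfected HepG2 expressing exogenous NR-Gal4 chimera. Activity fitted upward versus DMSO.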
As to `CCCCC(CC)CCC(CC(C)C)OS(=O)(=O)O` (centres undefined), the result was inactive.
For `O=C(O)CCCCCCCCCC(=O)O`, the compound was called inactive.
The same measure, in the same setting: the entry for `CC(=O)OCc1ccco1` is “inactive”; for `Clc1nc2ccccc2s1` it is “inactive”.
On the same count and under the same terms, to `CCCCCC/C=C/C=O` belongs “inactive”; to `FC(F)(F)C(=NOCC1OCCO1)c1ccc(Cl)cc1`, “inactive”; to `Cc1ccc(N/N=c2\c(=O)cc/c(=N/Nc3ccc(S(=O)(=O)O)cc3)c2=O)c(C)c1`, “inactive”.
Still for that read-out and setting: to `CC1=NN(c2cc(S(=O)(=O)O)ccc2Cl)C(=O)C1N=Nc1ccccc1` (centres undefined) belongs “inactive”.
With `CCCCCCCCCCOC(C)=O`, the outcome was inactive.
Take `Cc1ccc2oc(=O)ccc2c1`: the compound was classed as inactive.
Same read-out and setting: the entry for `CCCCCCCCCCc1ccccc1` is “inactive”; for `O=C(C=Cc1ccccc1)OCc1ccccc1` it is “inactive”; for `O=C1CC2CC1C1CCCC21` (centres undefined) it is “inactive”.
On to `Cc1ccc([N+](=O)[O-])cc1S(=O)(=O)O`, for which the call was inactive.
On the same count and under the same terms, the entry for `CC(C)(C)c1ccc(N)cc1` is “inactive”; for `CC(C)c1ccc2cc(C(C)C)ccc2c1` it is “inactive”; for `COc1cc(NC(=O)CC(C)=O)c(OC)cc1Cl` it is “inactive”.
Still for that read-out and setting: to `O=C1c2ccccc2C(=O)C1c1nc2ccccc2c(Br)c1O` belongs “inactive”; to `C=C(C)C(=O)OCCO`, “inactive”; to `CCCCCCCCCCC=CC#N`, “inactive”.
In the case of `COC(=O)c1ccc2cc(C(=O)OC)ccc2c1`, the compound was classed as inactive.

In another assay the target is human RAR-related Orphan Receptor gamma (RORg), RORC (gene 6097) (UniProt P51449). The experiment in a line: ATG_RORg_TRANS: Attagene TRANS-FACTORIAL HepG2 Assay for human RAR-related Orphan Receptor gamma (RORg) (AID 2283011).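 For AC50: potency for induction of reporter transcripts above DMSO so activators.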 An outline of the steps:
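HepG2 cells transiently transfected with GAL4-UAS reporter units and chimeric RORg-Gal4 construct; after 24 h chemical exposure, reporter mRNA measured by RT-PCR with fluorescent capillary electrophoresis, gain of signal fitted against DMSO.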
With `CC(C)(C)C(=O)C=Cc1ccc(Cl)cc1`, the AC50 is 24.4 µM (active).
For `CC(=O)OCc1ccco1`, the outcome was inactive.
With `Clc1nc2ccccc2s1`, the compound was classed as inactive.
Same read-out and setting: to `CCOC(=O)c1ccc(N(C)C)cc1` belongs “inactive”.
For `Cc1ccc(N/N=c2\c(=O)cc/c(=N/Nc3ccc(S(=O)(=O)O)cc3)c2=O)c(C)c1`, the call was inactive.
The same measure, in the same setting: to `CCCCCc1ccc(Cl)cc1` belongs “inactive”; to `CNC(=S)N(C)C`, “inactive”; to `C[Si](C)(CCCN)O[Si](C)(C)CCCN`, “inactive”.
Still for that read-out and setting: to `CC1=NN(c2cc(S(=O)(=O)O)ccc2Cl)C(=O)C1N=Nc1ccccc1` (centres undefined) belongs “inactive”.
The same measure, in the same setting: the entry for `CCCCCCCCCCCCCOP(=O)(O)O` is “inactive”; for `CCCCCCCCCCOC(C)=O` it is “inactive”.
On to `C=CC(=O)OCCC(=O)O`, for which the compound was called inactive.
The same measure, in the same setting: to `CCCCCCCCCCc1ccccc1` belongs “inactive”; to `COc1c2ccoc2cc2oc(=O)ccc12`, “inactive”.
The same measure, in the same setting: to `COc1ccc([C@@H]2CC(=O)c3c(O)cc(O[C@@H]4O[C@H](CO[C@@H]5O[C@@H](C)[C@H](O)[C@@H](O)[C@H]5O)[C@@H](O)[C@H](O)[C@H]4O)cc3O2)cc1OC` belongs “inactive”; to `O=C(C=Cc1ccccc1)OCc1ccccc1`, “inactive”; to `Cc1ccc([N+](=O)[O-])cc1S(=O)(=O)O`, “inactive”.
Same read-out and setting: to `CC(C)(C)c1ccc(N)cc1` belongs “inactive”; to `CCCCCCC1(C)CCC(=O)O1` (centres undefined), “inactive”.
Consider `CC1=CC[C@H](C(C)C)C=C1`, for which the compound was called inactive.
In the case of `CCN(CC)c1ccc(C(=O)c2ccccc2C(=O)O)c(O)c1`, the outcome was inactive.
Still for that read-out and setting: to `O=C1c2ccccc2C(=O)C1c1nc2ccccc2c(Br)c1O` belongs “inactive”; to `C=C(C)C(=O)OCCO`, “inactive”.
Still for that read-out and setting: the entry for `SCCc1cnccn1` is “inactive”; for `Cc1cccc(C(=O)O)c1` it is “inactive”; for `C[C@]12CCC(=O)C=C1CC[C@@H]1[C@@H]2C(=O)C[C@@]2(C)[C@H]1CC[C@]2(O)C(=O)CO` it is “inactive”.
